About 3,800 (1%) of roughly 370,000 compounds were called active. Rule as the data show it: active = activation above about 7.8%; inactive = the rest. Many of the other results were omitted from the sample, so actives are more common in it than they were.
Assay: SMARCA2 (BRM) function activators, primary screen, cell-based, luminescence, high throughput (AID 652017);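 also: 0% = vehicle wells and 100% = reference activator wells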
Conditions: MG213 cells, MMTV-luciferase reporter, dexamethasone, overnight; at 9.1 µM; stronger effect = higher value

activation, active:
CCCOc1ccc(-c2nc(N)n[nH]2)cc1 8.06%
CC(=O)c1cccc(-c2cnc3c(NC=O)cc(-c4ccc(N5CCN(C)CC5)cc4)cn23)c1 16.7%
COc1ccccc1C1=Nc2cccc3cccc(c23)N1 8.11%
CC(=O)Oc1ccc(C(=O)Nc2nccs2)cc1 9.12%
Cn1c2ccc(F)cc2c2nnc(NN)nc21 11.8%
CCN(CC)C(=O)c1sc2nc(-c3ccccc3)ccc2c1N 9.84%
Cc1ccc(Nc2nc(Cl)c(C=O)s2)cc1 8.44%
CCCC(=O)N1c2ccc(-c3csc(N)n3)cc2CC1C (centres undefined) 13.2%
O=C(Nc1cc(=O)[nH]c2ncnn12)c1ccccc1Cl 8.25%
CN(C)c1nc(=Nc2cccc(Cl)c2)ss1 10.5%

activation, inactive:
O=C(CSc1ccc(-c2cccs2)nn1)Nc1ccccc1F -0.22%
Cc1nc2ccccc2n1CC(=O)N/N=C/c1cccs1 0.43%
Cc1ccc(-n2c(SCC(=O)Nc3cccc4ccccc34)nnc2-c2ccccn2)cc1 -2.65%
COc1ccc(N2CC(C(=O)N[C@@H](C)C(=O)N3CCCCC3)CC2=O)cc1 (some centres undefined) 1.33%
CCOC(=O)Cc1cc(=O)[nH]c(/N=C(\N)Nc2ccc(OC)cc2)n1 -2.87%
CCCCC(CC)CNC(=O)CCCCn1c(=O)[nH]c2ccsc2c1=O (centres undefined) -1.68%
COc1cccc(CNC(=O)CNS(=O)(=O)c2ccc3nc(C)sc3c2)c1OC -2.54%
CCOC(=O)c1cc2cc(-c3c(C(=O)OCC)oc4cc(O)cc(O)c4c3=O)ccc2o1 -3.39%
Cc1csc(Nc2ccc(Cl)cc2)[n+]1-c1ccc(Cl)cc1 -3.27%
COc1cccc(/C=C2\CC3(OC(C)=O)CCCN2C3)c1 (centres undefined) 1.54%
CC[C@@H](CCC(=O)N(c1ccccc1)c1ccccc1)C1CC1 -5.25%
CSc1ccc(CNCCN2CCOCC2)cc1 -0.08%
COc1ccccc1Cc1c(-c2ccc(Cl)cc2)nc2ccc(Cl)cn12 4.42%
CCCCCN1CCCCC(NC(=O)C(C)CCC)C1=O (centres undefined) -0.09%
COC(=O)C(C)n1cnc2c(nnn2-c2ccc(F)cc2)c1=O (centres undefined) 2.24%
COC(=O)[C@]12C[C@H](CC(=O)N3CCOCC3)C(=O)N(Cc3ccc(Cl)cc3Cl)C1=C[C@H](COCc1ccccc1)O[C@@H]2C -3.76%
Cc1ccc(Nc2ccccc2N)cc1 0.3%
O=C(Nc1cccc(Cl)c1)c1cncn1-c1ccc(F)cc1 -2.14%
CCCCN(C)Cc1c(C)[nH]c2ccc(Cl)cc2c1=O -3.5%
COc1cc(/C=N/NC(=O)Nc2ccccc2)ccc1OCCOc1ccccc1C -2.07%
O=C(CSc1nc2ccccc2o1)N1CCN(c2ccc(Cl)cc2)CC1 -2.94%
COCC(=O)N1CCCC(C(=O)c2ccc(C(F)(F)F)cc2)C1 (centres undefined) -2.48%
Cn1nc(C(F)(F)F)c2cc(NC(=O)OCC(C)(C)C)sc21 7.24%
NC(=O)c1oc2ccccc2c1NC(=O)CS(=O)(=O)c1ccccc1 -2.91%
Cc1ccc(-c2nc(C3CCCN(S(=O)(=O)c4ccc(Br)s4)C3)no2)cc1 (centres undefined) -5.3%
CC(=O)n1cc([C@H]2C=C(C(=O)N3CCOCC3)O[C@@H](OCc3ccc(CO)cc3)C2)c2ccccc21 -0.72%
C=CCc1ccc(OCCOc2cccc(/C=N/n3cnnc3)c2)c(OC)c1 2.79%
CN(C(N)=NC(=O)/C=C/c1ccccc1)C(C#Cc1ccccc1)Cc1ccccc1 (centres undefined) -4.38%
CC(OC(=O)c1cccnc1Cl)C(=O)NC1CCCCC1 (centres undefined) -0.77%
C[C@@H]1ON(C)[C@H]2C[C@H]3c4[nH]c5cccc(-c6ccc7c(c6)OCO7)c5c4CCN3C[C@@H]12 -5.68%
CCCC[C@H]1C2CC(OC(=O)NCc3ccccc3)C(C2)[C@H]2CCCCN21 (some centres undefined) -0.93%
COc1ccc(Cl)cc1C(=O)NNC(=O)c1nc2nc(C)cc(C)n2n1 -0.45%
COC(=O)C[C@@H]1CC[C@@H]2[C@@H](COc3ccc(NC(=O)Nc4ccc(F)c(F)c4)cc3C(=O)N2C)O1 -2.75%
Cc1ccc(Cn2cc(COC(=O)N(C)Cc3ccccc3)nn2)cc1 -1.94%
Clc1ccc(-n2c(COc3ccccc3)nnc2SCc2nc3ccccc3[nH]2)cc1 -4.61%
CN(C(=O)c1cccc(NC(=O)Cc2cccc([N+](=O)[O-])c2)c1)C1CCCCC1 -2.39%
O=C(NC1CCCC1)C1CSCCS(=O)(=O)N1Cc1ccccc1 (centres undefined) -0.49%
O=C(CSc1nnc(-c2ccccc2)n1Cc1ccco1)Nc1ccccc1-c1ccccc1 -7.03%
Cc1c(C(C)c2ccccc2O)[nH]c2ccccc12 (centres undefined) -2.39%
COc1ccc(C2C(C(C)=O)=C(O)C(=O)N2c2nccs2)cc1 (centres undefined) 1.1%
COC(=O)Cc1nnn2c1[C@H](C)[C@@H](OC)c1cc(Br)ccc1-2 -2.14%
O=C1CCC(C(=O)N2CCCCO2)CN1Cc1cccc(C(F)(F)F)c1 (centres undefined) -2.44%
CCOc1cc(NC(=S)NCCCN(C)C)c(OCC)cc1NC(=O)C1CC1 1.16%
COc1ccccc1C(=O)N1CCNC(=O)C1CC(=O)Nc1ccc(Cl)cc1 (centres undefined) -0.22%
Cc1nc(N)sc1N=Nc1c(C)n(C)n(-c2ccccc2)c1=O -4.59%
CCOC(=O)C1=C(C)NC2=C(C(=O)CC(C)(C)C2)C1c1ccc2c(c1)OCO2 (centres undefined) -5.79%
COc1ccc(C(=O)Nc2ccc(C3(C#N)CCCC3)cc2)cc1OC 1.54%
CCNC(=S)N1CCN(S(=O)(=O)c2ccc(Cl)s2)CC1 -1.32%
C=C(C)C#CC(Cc1ccccc1)NCC1CC1 (centres undefined) -5.21%

— PubChem BioAssay AID652017 (The Scripps Research Institute Molecular Screening Center, 2013)
